# Measurements taken from ChEMBL document CHEMBL2218924, “A broad activity screen in support of a chemogenomic map for kinase signalling research and drug discovery” (Biochem J, 2013).
# Legend:
# [1] = target: T1, Serine/threonine-protein kinase TAO2 (Homo sapiens) (UniProt Q9UL54); details: at 1 µM
# T1 sequence (whole entry): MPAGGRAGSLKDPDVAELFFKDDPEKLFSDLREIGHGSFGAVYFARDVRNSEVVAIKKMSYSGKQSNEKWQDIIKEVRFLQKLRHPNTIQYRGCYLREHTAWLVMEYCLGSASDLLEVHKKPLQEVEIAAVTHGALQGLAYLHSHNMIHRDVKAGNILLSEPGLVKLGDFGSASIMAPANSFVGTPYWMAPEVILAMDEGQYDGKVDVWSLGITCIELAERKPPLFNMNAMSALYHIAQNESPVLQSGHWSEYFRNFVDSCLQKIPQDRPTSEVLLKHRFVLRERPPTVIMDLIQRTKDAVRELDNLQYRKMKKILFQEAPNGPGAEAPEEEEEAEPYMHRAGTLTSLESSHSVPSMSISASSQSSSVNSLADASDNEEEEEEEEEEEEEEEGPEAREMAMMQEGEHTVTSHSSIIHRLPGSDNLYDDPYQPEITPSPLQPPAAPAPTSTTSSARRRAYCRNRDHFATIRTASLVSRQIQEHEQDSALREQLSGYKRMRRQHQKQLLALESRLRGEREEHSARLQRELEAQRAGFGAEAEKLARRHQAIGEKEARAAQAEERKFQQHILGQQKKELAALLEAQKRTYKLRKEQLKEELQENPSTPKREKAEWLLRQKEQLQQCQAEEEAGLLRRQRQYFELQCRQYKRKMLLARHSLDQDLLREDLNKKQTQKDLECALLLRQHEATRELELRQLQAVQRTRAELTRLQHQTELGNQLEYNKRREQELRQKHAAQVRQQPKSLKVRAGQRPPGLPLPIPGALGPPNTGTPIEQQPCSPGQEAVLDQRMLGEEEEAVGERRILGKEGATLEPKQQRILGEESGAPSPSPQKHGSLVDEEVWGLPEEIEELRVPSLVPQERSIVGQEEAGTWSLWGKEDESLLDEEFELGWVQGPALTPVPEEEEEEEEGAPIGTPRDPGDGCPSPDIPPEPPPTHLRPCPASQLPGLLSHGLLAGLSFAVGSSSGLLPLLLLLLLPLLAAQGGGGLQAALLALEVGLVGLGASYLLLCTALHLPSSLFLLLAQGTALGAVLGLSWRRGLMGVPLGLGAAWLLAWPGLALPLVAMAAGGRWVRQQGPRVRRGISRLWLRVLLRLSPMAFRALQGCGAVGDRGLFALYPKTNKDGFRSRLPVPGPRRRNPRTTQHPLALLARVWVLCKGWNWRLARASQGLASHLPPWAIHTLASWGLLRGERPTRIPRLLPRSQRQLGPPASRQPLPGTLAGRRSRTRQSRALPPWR
# [2] = target: T1, Serine/threonine-protein kinase TAO2 (Homo sapiens); details: at 10 µM
# [3] = target: T2, Serine/threonine-protein kinase TAO3 (Homo sapiens) (UniProt Q9H2K8); details: at 1 µM
# T2 sequence (whole entry): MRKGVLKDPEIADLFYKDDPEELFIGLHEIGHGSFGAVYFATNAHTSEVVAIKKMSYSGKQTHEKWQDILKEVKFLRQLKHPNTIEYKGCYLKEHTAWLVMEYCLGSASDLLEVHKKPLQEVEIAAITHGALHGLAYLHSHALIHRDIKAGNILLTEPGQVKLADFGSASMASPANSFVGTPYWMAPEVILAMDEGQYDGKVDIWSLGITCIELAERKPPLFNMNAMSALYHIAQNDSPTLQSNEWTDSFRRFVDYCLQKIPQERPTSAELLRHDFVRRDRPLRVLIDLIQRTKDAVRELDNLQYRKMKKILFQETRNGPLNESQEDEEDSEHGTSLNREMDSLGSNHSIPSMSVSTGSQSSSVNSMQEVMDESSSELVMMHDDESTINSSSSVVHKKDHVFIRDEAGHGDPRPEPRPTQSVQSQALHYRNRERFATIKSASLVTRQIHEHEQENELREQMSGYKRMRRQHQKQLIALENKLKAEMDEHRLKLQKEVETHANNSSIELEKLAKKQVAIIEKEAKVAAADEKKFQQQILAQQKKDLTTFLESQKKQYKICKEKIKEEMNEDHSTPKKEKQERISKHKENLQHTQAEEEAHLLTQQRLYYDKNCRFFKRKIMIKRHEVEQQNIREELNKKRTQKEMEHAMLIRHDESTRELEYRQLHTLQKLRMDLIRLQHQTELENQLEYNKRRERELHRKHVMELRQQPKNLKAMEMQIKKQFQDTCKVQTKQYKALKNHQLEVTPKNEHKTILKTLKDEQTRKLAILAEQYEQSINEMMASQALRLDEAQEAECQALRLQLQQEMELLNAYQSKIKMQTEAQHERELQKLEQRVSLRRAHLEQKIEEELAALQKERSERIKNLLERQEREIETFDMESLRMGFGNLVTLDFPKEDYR
# [4] = target: T2, Serine/threonine-protein kinase TAO3 (Homo sapiens); details: at 10 µM
# [5] = target: T3, Serine/threonine-protein kinase TBK1 (Homo sapiens) (UniProt Q9UHD2); details: at 1 µM
# T3 sequence (whole entry): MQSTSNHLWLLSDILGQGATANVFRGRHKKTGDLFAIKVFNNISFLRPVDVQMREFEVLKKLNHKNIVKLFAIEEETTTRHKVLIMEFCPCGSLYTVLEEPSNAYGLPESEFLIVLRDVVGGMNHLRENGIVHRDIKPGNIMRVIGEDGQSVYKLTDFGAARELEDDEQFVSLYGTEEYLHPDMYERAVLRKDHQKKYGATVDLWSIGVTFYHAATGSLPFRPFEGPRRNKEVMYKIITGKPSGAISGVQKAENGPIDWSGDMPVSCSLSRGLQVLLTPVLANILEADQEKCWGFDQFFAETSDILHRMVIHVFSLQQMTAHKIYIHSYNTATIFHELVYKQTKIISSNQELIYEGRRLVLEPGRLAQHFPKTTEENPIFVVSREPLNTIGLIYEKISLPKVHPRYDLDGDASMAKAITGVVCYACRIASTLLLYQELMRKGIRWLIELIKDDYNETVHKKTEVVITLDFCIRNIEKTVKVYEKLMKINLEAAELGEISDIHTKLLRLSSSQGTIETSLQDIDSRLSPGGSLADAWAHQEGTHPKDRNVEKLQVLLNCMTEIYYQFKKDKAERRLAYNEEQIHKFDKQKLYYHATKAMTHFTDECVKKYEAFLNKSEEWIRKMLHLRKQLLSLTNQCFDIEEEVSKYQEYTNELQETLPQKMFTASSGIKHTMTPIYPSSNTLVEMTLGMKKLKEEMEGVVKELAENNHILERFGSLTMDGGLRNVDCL
# [6] = target: T3, Serine/threonine-protein kinase TBK1 (Homo sapiens); details: at 10 µM
# [7] = target: T4, TGF-beta receptor type-1 (Homo sapiens) (UniProt P36897); details: at 1 µM
# T4 sequence (whole entry): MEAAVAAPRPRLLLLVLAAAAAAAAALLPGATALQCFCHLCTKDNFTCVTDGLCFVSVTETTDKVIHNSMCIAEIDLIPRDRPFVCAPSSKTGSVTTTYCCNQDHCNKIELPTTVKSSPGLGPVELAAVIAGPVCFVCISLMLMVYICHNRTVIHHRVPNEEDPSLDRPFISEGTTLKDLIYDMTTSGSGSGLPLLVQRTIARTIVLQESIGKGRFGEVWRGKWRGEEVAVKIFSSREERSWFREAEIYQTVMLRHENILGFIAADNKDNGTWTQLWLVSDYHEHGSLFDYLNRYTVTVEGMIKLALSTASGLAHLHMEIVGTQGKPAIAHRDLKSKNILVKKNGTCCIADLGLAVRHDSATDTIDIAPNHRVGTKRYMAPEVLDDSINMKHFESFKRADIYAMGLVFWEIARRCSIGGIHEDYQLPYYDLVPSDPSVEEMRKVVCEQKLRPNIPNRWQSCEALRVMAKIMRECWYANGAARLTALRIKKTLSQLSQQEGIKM
# [8] = target: T4, TGF-beta receptor type-1 (Homo sapiens); details: at 10 µM
# [9] = target: Insulin-like growth factor 1 receptor (Homo sapiens) (UniProt P08069); details: at 1 µM
# Chain of Insulin-like growth factor 1 receptor (Homo sapiens) (P08069 31-736 limits assumed): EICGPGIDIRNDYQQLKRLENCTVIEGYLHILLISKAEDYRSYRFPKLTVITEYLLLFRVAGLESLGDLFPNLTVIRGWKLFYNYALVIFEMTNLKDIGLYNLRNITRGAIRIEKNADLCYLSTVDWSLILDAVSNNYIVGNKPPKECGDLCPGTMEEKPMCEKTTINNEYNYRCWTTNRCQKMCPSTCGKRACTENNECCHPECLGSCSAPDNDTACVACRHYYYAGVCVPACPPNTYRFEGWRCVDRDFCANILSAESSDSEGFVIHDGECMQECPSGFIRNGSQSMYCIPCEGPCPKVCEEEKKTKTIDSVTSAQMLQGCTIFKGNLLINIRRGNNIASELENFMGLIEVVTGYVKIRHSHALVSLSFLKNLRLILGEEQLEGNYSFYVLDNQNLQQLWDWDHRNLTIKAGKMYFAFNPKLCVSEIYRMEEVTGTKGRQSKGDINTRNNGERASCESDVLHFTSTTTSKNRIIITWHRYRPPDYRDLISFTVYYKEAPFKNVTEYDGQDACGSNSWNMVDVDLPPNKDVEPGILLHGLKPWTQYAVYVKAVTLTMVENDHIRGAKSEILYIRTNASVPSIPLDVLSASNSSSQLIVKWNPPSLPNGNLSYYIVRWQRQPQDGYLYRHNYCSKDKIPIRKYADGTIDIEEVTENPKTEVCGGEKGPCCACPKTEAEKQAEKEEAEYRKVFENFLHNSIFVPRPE
# Chain of Insulin-like growth factor 1 receptor (Homo sapiens) (P08069 741-1367 limits assumed): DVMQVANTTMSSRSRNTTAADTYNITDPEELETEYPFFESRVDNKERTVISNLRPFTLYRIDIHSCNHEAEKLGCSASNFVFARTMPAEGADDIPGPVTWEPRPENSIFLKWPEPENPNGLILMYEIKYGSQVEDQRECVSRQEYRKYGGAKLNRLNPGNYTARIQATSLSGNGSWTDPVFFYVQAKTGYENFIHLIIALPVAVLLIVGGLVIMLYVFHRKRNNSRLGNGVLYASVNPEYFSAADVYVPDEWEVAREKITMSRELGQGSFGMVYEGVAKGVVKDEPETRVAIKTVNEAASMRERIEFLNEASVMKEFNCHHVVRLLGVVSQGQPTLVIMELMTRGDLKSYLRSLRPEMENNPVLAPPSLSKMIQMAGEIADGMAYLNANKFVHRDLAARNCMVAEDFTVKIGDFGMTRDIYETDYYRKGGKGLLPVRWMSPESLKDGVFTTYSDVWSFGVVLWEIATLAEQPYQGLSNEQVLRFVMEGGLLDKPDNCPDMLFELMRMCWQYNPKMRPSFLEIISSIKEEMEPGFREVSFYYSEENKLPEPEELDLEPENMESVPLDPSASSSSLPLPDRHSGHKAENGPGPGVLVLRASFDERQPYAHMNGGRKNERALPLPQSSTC
# [10] = target: Insulin-like growth factor 1 receptor (Homo sapiens) (UniProt P08069); details: at 10 µM
SMILES,residual activity [1],residual activity [2],residual activity [3],residual activity [4],residual activity [5],residual activity [6],residual activity [7],residual activity [8],residual activity [9],residual activity [10]
O=[N+]([O-])/C=C/c1ccc2c(c1)OCO2,107%,81%,90%,100%,87%,81%,90%,101%,103%,91%
O=C1c2ccccc2-c2nc3nnnn3nc21,111%,103%,,,,83%,,,,
COc1cc2ncnc(Nc3ccc(OCc4ccccc4)cc3)c2cc1OC,104%,90%,107%,93%,92%,71%,102%,100%,108%,104%
CC(C)[C@H](CO)Nc1nc(Nc2cccc(Cl)c2)c2ncn(C(C)C)c2n1,98%,49%,82%,32%,90%,66%,95%,93%,48%,12%
COc1ccc2c(c1)/C(=C/c1cnc[nH]1)C(=O)N2,72%,14%,59%,12%,,,,,,
O=C1Nc2ccc3ncsc3c2/C1=C/c1c[nH]cn1,33%,10%,17%,6%,7%,0%,68%,38%,94%,60%
C[S+]([O-])c1ccc(-c2nc(-c3ccc(F)cc3)c(-c3ccncc3)[nH]2)cc1 (stereo not given),111%,79%,108%,79%,124%,111%,130%,77%,117%,122%
COc1ccc2c(c[n+](C)c3c4cc5c(cc4ccc23)OCO5)c1OC,,93%,99%,90%,81%,65%,82%,89%,93%,82%
CN[C@@H]1C[C@H]2O[C@@](C)([C@@H]1OC)n1c3ccccc3c3c4c(c5c6ccccc6n2c5c31)C(=O)NC4,,,,,,0%,79%,30%,,
COC(=O)[C@@]1(O)C[C@H]2O[C@]1(C)n1c3ccccc3c3c4c(c5c6ccccc6n2c5c31)C(=O)NC4,16%,2%,10%,3%,-1%,3%,49%,8%,23%,3%
CCn1cnc2c(Nc3cccc(Cl)c3)nc(N[C@@H]3CCCC[C@@H]3N)nc21,81%,33%,82%,43%,68%,45%,,79%,71%,44%
COc1cc(OC)c(/C=C2\C(=O)Nc3ccccc32)c(OC)c1,104%,81%,90%,68%,61%,56%,79%,81%,95%,98%
c1cc(-c2cnn3cc(-c4ccc(OCCN5CCCCC5)cc4)cnc23)ccn1,,,,82%,64%,13%,78%,30%,,
O=c1[nH]c2ccccc2n1C1CCN(Cc2ccc(-c3nc4cc5[nH]cnc5cc4nc3-c3ccccc3)cc2)CC1,101%,56%,93%,66%,82%,68%,91%,87%,98%,80%
CC(C)(C)c1cc(C=C(C#N)C#N)cc(Br)c1O,113%,103%,101%,97%,103%,,97%,97%,105%,104%
O=C1NC(=O)c2c1c1c3ccccc3n3c1c1c2c2ccccc2n1C1CCC3O1,,,96%,94%,54%,62%,,,,
N/C(=N\[N+](=O)[O-])N/N=C\c1ccc(-c2cccc([N+](=O)[O-])c2)o1,,,96%,93%,94%,72%,98%,98%,,
CCc1nc(-c2ccc(OC)cc2)[nH]c1-c1ccncc1,,,,,108%,,,,104%,107%
